Pol iota inh – DNA polymerase iota (human) inhibition; Q9UNA4; Pol iota fluorescent replication assay, 10 min; Potency, µM (highest dose often 115 µM), for inactives: top-dose activity, negative = inhibition, usual class: inhibitors; actives 1% (n = 390,000); AID 588590; further: potency means the concentration at half of the fitted maximal effect
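Fluorescent replication assay read twice, at 0 min and 10 min after adding 50 nM (final) substrate. Enzyme (10 nM) and compounds were first incubated 15 min at room temperature; enzyme-free buffer wells were negative controls.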
PI5P4K alpha inh – blocks human PI5P4K alpha kinase activity; PI5P4Kalpha enzyme, ADP-Glo luminescence, 60 min; active compounds read low; actives 1.2% (n = 330,000); max response, %; P48426; active means max response of -50% or lower; inconclusive means between -30% and -50%; inactive means -30% or higher; further: value at the top dose of about 77 µM; on the % scale 0 is the no-effect control and ±100 the full control effect
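Luminescence from ADP-Glo served as readout of PI5P4Kalpha activity in a qHTS format. Reaction: enzyme, substrate, compound, ATP at 5 microM final, 60 min at RT.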
Pol beta inh – inhibitors of human DNA polymerase beta; P06746; actives 1.3% (n = 340,000); Potency, µM (titrated, usually from 114 µM), for inactives: at the top dose activity change, negative = inhibition, hits mostly inhibitors; Pol beta primer extension/strand displacement, fluorescence kinetic; further: potency means the concentration at half of the fitted maximal effect; on the % scale 0 is the no-effect control and ±100 the full control effect
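10 nM enzyme + cpd, 15 min RT; start with substrate 50 nM final; read 0 min and after 10 min RT. Corrected, normalized data; 4-parameter Hill curve fit.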
PI4K2A inh – PI4K2A (human) kinase inhibition; purified PI4K2A, ADP-Glo luminescence, 1 h; active compounds read low; activity change, negative = inhibition, % at 76.9 µM; actives 0.13% (n = 420,000); AID 1346378; in the data active means activity change below about -50%; inconclusive means mostly about -30% to -49%;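 further: -100% = wells without enzyme as full effect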
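ADP-Glo luminescence measured ADP generated by PI4K2A enzyme (4 ug/mL before mixing) with 1.2 mM PI substrate (pre-mix) and 300 microM ATP (pre-mix). Tris pH7.5 buffer with MgCl2, Triton X-100; 1 h reaction at ambient temperature.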
POLK inh – DNA polymerase kappa (human) inhibition; purified Pol kappa, fluorescent DNA synthesis assay, 10 min; Potency, µM (series often up to 107 µM), for inactives: top-dose activity, negative = inhibition, hits mostly inhibitors; actives 0.53% (n = 400,000); AID 588579; further: potency means the concentration at half of the fitted maximal effect; on the % scale 0 is the no-effect control and ±100 the full control effect
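Activity was followed as the change in fluorescence between reads at 0 and 10 min after starting the reaction with 50 nM substrate. Beforehand, 10 nM polymerase had been preincubated with compound for 15 min at room temperature.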
Pol eta inh – inhibitors of human DNA polymerase eta; Q9Y253; recombinant Pol eta, fluorescent DNA replication assay; Potency, µM (titrated, usually from 114 µM), for the others: top-dose activity change, negative = inhibition, most hits filed as inhibitors; actives 1.2% (n = 390,000); further: potency means the concentration at half of the fitted maximal effect; on the % scale 0 is the no-effect control and ±100 the full control effect
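Fluorescent replication assay: 50 nM final substrate added after a 15 min room-temperature compound preincubation with 10 nM enzyme. Signal taken at 0 min and again at 10 min.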
The depositor's hits bear a star; u = inconclusive; x = no result shown; [ ] = another dose, or the depositor's remark. Only some compounds are listed: those with a hit (about 2.8% of all), similar ones and a draw of the others. Unless noted, the call rests on the fitted dose curve; in most records, active means well fitted inhibition curve with a large enough effect; inconclusive means small, poorly fitted or top-dose-only effect, or another doubt; inactive means no such curve, though single readings can be large or run the other way.

SMILES | Pol iota inh | PI5P4K alpha inh | Pol beta inh | PI4K2A inh | POLK inh | Pol eta inh
O=C(NCc1ccccc1)C1(C(F)(F)F)C/C(=C\Cc2ccccc2)CCCO1 (stereo not drawn) | -25% | x | x | x | -3% | x
O=C(COC(=O)c1ccc(Br)o1)Nc1ncc(Cl)cc1Cl | u | u | u | -1 | -42% | u
COc1ccc(-c2coc3cc(O)ccc3c2=O)cc1O | u | -21 | 25µM* | -22 | u | -11%
O=C(/C=C/c1ccco1)OCc1nnc(-c2ccccc2)o1 | 79µM* | -26 | 22µM* | -9 | -34% | 24%
O=[N+]([O-])c1cc(CN(CCO)CCO)ccc1O | 25µM* | -2 | 50µM* | 2 | u | u
CCOc1ccc(NC(=O)CN(C)C(=O)c2cc(-c3ccco3)nc3ccccc23)cc1OCC | 24% | 1 | x | -1 | 0% | -9%
Cc1ccc(S(=O)(=O)N2c3ccccc3C[C@H]2CC=C(c2ccccc2)c2ccccc2)cc1 | x | x | x | 2 | x | x
CCN(CC)S(=O)(=O)c1ccc(N=NC2=C(O)CCCC2=O)cc1 | 12% | 0 | -4%[57.1 µM] | -2 | -2% | -8%
CCN(CC)CC(=O)Oc1ccc(NC(C)=O)cc1 | x | x | x | -2 | x | x
COc1cccc(/C=N/Nc2snc(SC)c2C#N)c1 | -2% | -1 | 4% | -6 | -12% | -1%
Cc1ccc(C(=O)CSc2nnc(-c3ccccc3N)n2C)cc1 | 35% | 2 | 6% | 8 | -12% | -7%
COc1cc(/C=C2/C(=O)NN(c3ccc(F)cc3)C2=O)cc(Cl)c1O | u | u | 24% | 0 | -38% | -4%
Cc1ccc(NC2=C(NCCO)C(=O)c3ccccc3C2=O)cc1 | 20µM* | 0 | -12% | u | -18% | -12%
COC(=O)C1=C(C)N=c2s/c(=C/c3ccoc3)c(=O)n2C1c1ccccc1 (stereo not drawn) | -3% | x | 50µM* | -14 | -4% | -11%
COc1cc(/C=C2\SC(=S)N(NC(=O)c3ccc(O)cc3)C2=O)ccc1O | 50µM* | -22 | 13µM* | -11 | u | u
O=C(Nc1cccc(Cl)c1)c1cccc(N2C(=O)C3CC=CCC3C2=O)c1 (stereo not drawn) | u | -6 | 16µM* | -3 | -18% | -21%
CNC(=O)c1c[nH]c2ccc(S(=O)(=O)Nc3ccccc3F)cc2c1=O | -30% | -10 | u | -7 | -6% | u
C=CCNC(=O)NC(=O)COC(=O)/C=C/c1cccc([N+](=O)[O-])c1 | 124% | -83* | -24% | 0 | 0% | -10%
COc1cccc(CNC(=O)c2nnn(CC(=O)Nc3ccc4c(c3)OCO4)c2N)c1 | -11% | -15 | u | 4 | -9% | -4%
COCCn1c(C)cc(C(=O)COC(=O)c2ccc3c(c2)NC(=O)CS3)c1C | -3% | -16 | 9% | 0 | -11% | u
Cc1cc(C)c(S(=O)(=O)Nc2ccc3oc4c(c3c2)C(=O)CC(C)(C)C4)cc1C | 79µM* | x | -12% | -3 | -3% | -10%
Cc1cccc(Nc2nnc(SCC(O)=C(C#N)c3nc4ccccc4[nH]3)s2)c1 | u | -61* | x | -11 | -27% | u
O=C(NCc1ccccc1)c1ccc2c(=O)n(CC3CCCO3)c(=S)[nH]c2c1 (stereo not drawn) | 8% | 3 | 18% | 2 | -2% | -9%
O=C1C[C@@H](C(=O)Nc2ccc(Cl)cc2)[C@@H](c2ccccc2)O1 | x | x | x | -1 | x | x
Cc1cccc2sc(N(Cc3cccnc3)C(=O)CCOc3ccccc3)nc12 | -11% | x | 0% | -59* | -3%[60.1 µM] | -10%
O=C(CSc1ccccc1F)NC(=O)NCc1ccco1 | u | u | 10µM* | -17 | -24% | u
COC(=O)c1ccccc1NC(=O)c1noc2c1CCCC2 | 17% | x | -16% | 0 | -12% | 3%

High-throughput results (PubChem)
